Measurements as given in PubChem BioAssay AID604 (The Scripps Research Institute Molecular Screening Center, 2007).
In all, about 60,000 compounds went through this assay and about 210 (0.35%) were called active.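 How the source made its calls: active means inhibition above the screen-wide mean inhibition plus 3 SD (cut at about 18% in these data); inactive means the rest.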 Many of the other results were omitted from the sample, so actives are more common in it than they were.

biological target: Rho-associated protein kinase 2 (Homo sapiens) (UniProt O75116); assay: inhibitors of human ROCK2 kinase, primary screen, biochemical, high-throughput, luminescence (AID 604); settings: purified ROCK2, Kinase-Glo ATP depletion luminescence; at 6 µM; hits give high values;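 further: plate controls were DMSO wells for no effect and Y-27632 control wells after no-enzyme background subtraction for full effect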
Sequence (O75116 whole entry, looked up): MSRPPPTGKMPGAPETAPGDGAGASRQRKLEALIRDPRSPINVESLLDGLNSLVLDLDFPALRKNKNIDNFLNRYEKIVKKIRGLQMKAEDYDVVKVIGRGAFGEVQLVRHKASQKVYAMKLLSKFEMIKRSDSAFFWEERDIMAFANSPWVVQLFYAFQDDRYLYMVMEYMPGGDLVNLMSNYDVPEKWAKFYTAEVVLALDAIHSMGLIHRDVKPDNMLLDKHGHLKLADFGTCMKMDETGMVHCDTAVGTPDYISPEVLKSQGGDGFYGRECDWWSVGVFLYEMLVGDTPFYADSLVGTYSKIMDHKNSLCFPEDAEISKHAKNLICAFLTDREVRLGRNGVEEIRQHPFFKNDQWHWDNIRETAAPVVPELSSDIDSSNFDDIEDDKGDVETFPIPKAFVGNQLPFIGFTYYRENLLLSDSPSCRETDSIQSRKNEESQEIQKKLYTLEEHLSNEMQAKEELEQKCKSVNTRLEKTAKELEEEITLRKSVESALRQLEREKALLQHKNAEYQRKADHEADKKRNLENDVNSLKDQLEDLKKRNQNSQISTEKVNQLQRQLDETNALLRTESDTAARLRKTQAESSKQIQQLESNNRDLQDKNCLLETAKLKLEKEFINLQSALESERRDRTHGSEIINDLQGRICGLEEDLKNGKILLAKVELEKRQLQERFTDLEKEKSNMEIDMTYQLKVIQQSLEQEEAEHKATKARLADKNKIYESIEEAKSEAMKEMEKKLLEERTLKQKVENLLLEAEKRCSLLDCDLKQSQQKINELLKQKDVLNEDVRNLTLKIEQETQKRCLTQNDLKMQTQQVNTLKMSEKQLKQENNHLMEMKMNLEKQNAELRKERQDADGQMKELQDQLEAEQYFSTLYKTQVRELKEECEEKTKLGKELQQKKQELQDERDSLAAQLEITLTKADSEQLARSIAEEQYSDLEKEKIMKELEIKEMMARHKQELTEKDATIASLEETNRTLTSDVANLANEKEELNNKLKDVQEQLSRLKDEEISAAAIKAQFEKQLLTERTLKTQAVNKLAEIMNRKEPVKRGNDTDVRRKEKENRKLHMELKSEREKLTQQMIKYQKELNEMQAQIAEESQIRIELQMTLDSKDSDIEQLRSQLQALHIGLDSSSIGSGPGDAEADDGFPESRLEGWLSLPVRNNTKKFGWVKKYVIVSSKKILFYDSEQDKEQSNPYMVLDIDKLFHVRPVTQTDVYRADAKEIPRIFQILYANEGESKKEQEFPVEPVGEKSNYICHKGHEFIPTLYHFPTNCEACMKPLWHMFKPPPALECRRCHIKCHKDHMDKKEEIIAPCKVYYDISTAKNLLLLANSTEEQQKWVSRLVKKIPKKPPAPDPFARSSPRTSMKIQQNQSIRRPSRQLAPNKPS

inhibition, inactive:
COc1cc(NS(=O)(=O)c2ccccc2)ccc1-n1nc(C)cc1C 10.8%
CC(=O)c1ccc(NC(=O)N[C@@H](Cc2ccccc2)C(=O)O)cc1 -0.8%
O=C(/C(=N\O)n1cncn1)c1ccc(Br)cc1Br -2.8%
O=C(c1ccco1)N1CCN(C(=O)c2ccc(COc3ccc(F)cc3)o2)CC1 -1.9%
CCOc1ccc(CCNC(=O)C(CC)n2nc(C)n3c(cc4sccc43)c2=O)cc1OCC (stereo not drawn) -3.8%
O=C(C(NS(=O)(=O)c1cccc2nsnc12)c1ccccc1)N1CCN(c2ccccn2)CC1 (stereo not drawn) 6.9%
CCn1c(CSc2ncccn2)nnc1SCC(=O)N1c2ccccc2CC1C (stereo not drawn) 1.2%
CCCCC(=O)N1CC2(C)CN(C(=O)CCCC)CC(C)(C1)C2=O 3.9%
O=c1c(-c2ccc3c(c2)OCCO3)c(C(F)(F)F)oc2cc(O)cc(O)c12 -3.1%
COc1ccc(CCNC(=O)CCCCn2c(=O)[nH]c3ccccc3c2=O)cc1OC 4.9%
COc1ccc(N2CC(C)Cn3c2nc2c3c(=O)n(Cc3ccccc3F)c(=O)n2C)c(OC)c1 (stereo not drawn) -0.2%
CCOC(=O)CSc1nnc(NC(=O)c2cccc(S(=O)(=O)N3CCCC3)c2)s1 -2.8%
Cc1oc(CC(C)C)c(CN2CCCC2)c1C(=O)O 0.9%
Cc1cc(NC(=O)CSCc2nc(-c3cccc(Cl)c3)oc2C)no1 3.5%
CCC1(C)N(O)C(C)(C)C(c2ccc(OC)cc2)=[N+]1[O-] (stereo not drawn) 2.5%
Cc1cc(=O)[nH]c(SCC(=O)N2c3ccccc3CC2C)n1 (stereo not drawn) -3.6%
Cc1noc(C)c1C(=O)Nc1ccccn1 8.1%
O=C(Nc1ccn(Cc2ccc(F)cc2)n1)c1ccncc1 18.1%
O=C1CC(N2CCN(C(c3ccccc3)c3ccccc3)CC2)C(=O)N1 (stereo not drawn) 5.5%
O=C(OCC(=O)N1CCCC1)c1ccco1 3.5%
c1ccc2c(NCC3CCCO3)nc(-c3ccncc3)nc2c1 (stereo not drawn) 5.5%
CC(C)OC(=O)C(C#N)c1nc2ccccc2nc1N1CCN(Cc2ccc3c(c2)OCO3)CC1 (stereo not drawn) 3.1%
CCOc1ccc2[nH]c(=O)c(CN(CCCO)C(C)=O)cc2c1 -4.4%
CCN1CCN(Cc2nc3c(c(=O)n(C)c(=O)n3C)n2CC(=O)c2ccccc2)CC1 -1.1%
O=S(=O)(Nc1ccccn1)c1ccc(Oc2ccccc2)cc1 -6.5%
CC1CCC(NS(=O)(=O)c2ccc3c(c2)n(C)c(=O)c(=O)n3C)CC1 (stereo not drawn) 3.2%
CC(C)OCCCNc1nc2c(c(=O)n(Cc3ccccc3F)c(=O)n2C)n1C -0.3%
O=C(CC1Nc2ccccc2NC1=O)Nc1ccccc1 (stereo not drawn) 3%
O=c1c(F)cn(C2CCCO2)c(=O)n1Cc1ccccc1Cl (stereo not drawn) -7.2%
Cc1nn(Cc2ccc(Cl)c(Cl)c2)c(C)c1NC(=O)c1cc(C2CC2)on1 -8.2%
C=CCn1c(C)cc(C(=O)CN2C(=O)c3ccccc3C2=O)c1C 2.5%
CCCOC(=O)c1cc2ccccc2oc1=O 0.3%
Cc1noc(COc2ccccc2OCC(O)CNC(C)(C)C)n1 (stereo not drawn) 1.2%
O=C(Nn1cnc2ccccc2c1=O)c1ccc(F)cc1Cl 4.2%
CCCCCCn1c(CN2CCCCC2)nc2c1c(=O)n(C)c(=O)n2C -1.3%
O=P(c1ccc2c(c1)OCCO2)(N1CCOCC1)N1CCOCC1 -3.2%
CN1C(=O)CC(N2CCN(c3ccccn3)CC2)C1=O (stereo not drawn) 0.7%
CCSc1ncnc2c(C#N)c3n(c12)CCCCC3 3%
O=C(CSc1nnc(-c2cccnc2)n1Cc1ccco1)c1ccc(Cl)cc1 2.8%
Cc1cc(C(=O)CC#N)c(C)n1CC(F)(F)F 3.3%
COc1cc2c(cc1NC(=O)CN1CCN(S(=O)(=O)c3ccc(F)cc3)CC1)oc1ccccc12 3.5%

inhibition, active:
CCCCCC(=O)Nc1ccc2oc(-c3ccncc3)nc2c1 22.3%
CCCCC(=O)Nc1ccc2c(c1)C(=O)NC2=O 23.1%
